Data on 13 compounds can be found in publication PMC5540273 (PLoS ONE, 2017).
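Note: KINOMEscan kinase panel screen.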

The assay has as its system PRKG2. The conditions noted are these: concentration: 1 μM, replicates: in singlicate; n = 1.
Turning to `COc1cccc(C2=C(Nc3cc(Cl)c(O)c(Cl)c3)C(=O)NC2=O)c1` [SB-390767], the “%Inh” value is recorded as 0%.

Consider `CN1c2ccc(-c3ccc(C(N)=O)cc3)cc2-c2[nH]ncc2S1(=O)=O`, for which the “%Inh” value is reported as 2%. `O=C(Nc1n[nH]c2nc(-c3ccco3)c(Br)cc12)C1CCN(Cc2ccccc2)C1.O=C(O)[C@H](O)[C@@H](O)C(=O)O` (stereo not shown) [SB-742034]: the “%Inh” value was determined as 2%.

Turning to `Cc1ccccc1-c1cc(-c2c[nH]nc2-c2ccccn2)ccn1` [GW680061], the “%Inh” value is given as 0%. For the compound `O=C(Nc1n[nH]c2cc(-c3ccsc3)ccc12)C1CC1` [SB-732932], the “%Inh” value is given as 8%.

`Fc1ccc(-c2nc[nH]c2-c2ccncc2)cc1` [SB-217360]: the “%Inh” value is given as 0%. For `CNCc1ccc2nc(NC(=O)c3ccc(C(C)(C)C)cc3)cn2c1` the value was 21%; for `Cc1ccc(NC(=O)Nc2ccc(Cl)cc2)cc1-c1ccc(C(=O)Nc2ccncc2)cc1` [GSK1398472], 0%; for `CCCCc1nn2ncccc2c1-c1ccnc(NC2CC2)n1` [GW684374], 0%. Consider `COc1ccc(-c2coc3ccc(-c4nnc(C)o4)cc23)cc1`, for which the “%Inh” value is listed as 0%. In the case of `CS(=O)(=O)CCNCc1nc(-c2ccc3ncnc(Nc4ccc(OCc5ccccc5)c(Cl)c4)c3c2)cs1.Cl` [GW582764], the “%Inh” value stood at 1%. For `CC[C@@H]1CO[C@H](C(=O)Nc2ccccc2)CN1c1cc(-c2ccc3c(N)n[nH]c3c2)nc(NC)n1` [GSK2376236] the value was 84%. Next, `COc1ccc(Nc2nccc(NCCNC(=O)Nc3cc(C)ccc3C)n2)cc1` [GSK1379899]: 0%.
